The source of these data is PubChem BioAssay.

A short description of assay [1]: growth inhibition of DIPG glioma cells, dose response, cell-based, SU-DIPG-XVII, MIPE5.0, CellTiter-Glo, qHTS (AID 1347060; cut-off not given, nearly all actives have AC50 up to about 26 µM;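 on AC50: cells exposed to compound for 48 hours before viability readout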). The following applies: SU-DIPG-XVII viability, CellTiter-Glo ATP luminescence. (ATP-based viability assays read luminescence as a measure of living cells.)
Assay [2] in a line: growth inhibition of DIPG glioma cells, dose response, cell-based, SU-DIPG-XIII, MIPE4.0, CellTiter-Glo, qHTS (AID 1347061; cut-off not given, nearly all actives have AC50 up to about 37 µM;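 further: cells exposed to compound for 48 hours before readout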). The following applies: SU-DIPG-XIII viability, CellTiter-Glo ATP luminescence.
Assay [3] can be described thus: growth inhibition of DIPG glioma cells, dose response, cell-based, JHH-DIPG-1, MIPE4.0, CellTiter-Glo, qHTS (AID 1347062; cut-off not given, nearly all actives have AC50 up to about 27 µM;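 on AC50: cells exposed to compound for two days before readout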). The following applies: JHH-DIPG-1 viability, CellTiter-Glo ATP luminescence.
The nature of assay [4]: growth inhibition of DIPG glioma cells, dose response, cell-based, SU-DIPG-IV, MIPE4.0, CellTiter-Glo, qHTS (AID 1347063; cut-off not given, nearly all actives have AC50 up to about 30 µM;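 further: compound exposure lasted 48 hours before the viability readout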). The following applies: SU-DIPG-IV viability, CellTiter-Glo ATP luminescence.
The nature of assay [5]: growth inhibition of DIPG glioma cells, dose response, cell-based, SU-DIPG-XIII, MIPE5.0, CellTiter-Glo, qHTS (AID 1347064; cut-off not given, nearly all actives have AC50 up to about 23 µM;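 on AC50: cells exposed to compound for 48 hours before the viability read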). The following applies: SU-DIPG-XIII viability, CellTiter-Glo ATP luminescence.
A short description of assay [6]: SU-DIPG-XXV glioma cell viability, MIPE5.0 library, qHTS (AID 1347068; cut-off not given, nearly all actives have IC50 up to about 30 µM;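 on IC50: cells exposed to compound for 48 hours before viability readout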).
Assay [7] in a line: sensitizers of A549 cells to miR-34 induction, primary screen, imaging, A549 dox-inducible miR-34, nuclei and caspase counts (AID 1347080;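 active means compounds whose cell count with miR-34 switched on is under 0.7 times the count with it off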). The conditions noted are these: A549 miR-34 inducible, Hoechst nuclei count, 48 h.
A short description of assay [8]: modifiers of HSF1 nuclear foci, imaging, Selleck Cancer Library (AID 1347162; in the data active means plate-normalised HSF1 focus index below about 0.46). The conditions noted are these: human cells, at 10 µM; SSMD: measured here: HSF1 foci SSMD mean; cell count: measured here: cell number; plate-normalised HSF1 focus index: stronger effect = lower value.
The nature of assay [9]: survival rescue of mitochondrial mutant cells in low glucose, primary screen, MELAS cybrids, Rieske KO mouse fibroblasts, CellTiter-Glo (AID 1508586;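 active means mean z-score across replicates of 1.96 or higher in either the MELAS or the Rieske mutant cell line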;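 further: z relative to plate mean and SD of compound and empty wells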).
Assay [10] is described as follows: ovarian cancer cell viability with rucaparib, profiling panel, oncology-focused library, rucaparib conditional (AID 1508598). The following applies: patient-derived ovarian cancer cells, CellTiter-Glo viability, 144 h, stronger effect = lower value.
Assay [11] can be described thus: SU-DIPG-VI glioma cell viability, MIPE4.0 library, CellTiter-Glo luminescence, qHTS (AID 1347066; cut-off not given, nearly all actives have AC50 up to about 30 µM;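 further: cells exposed to compound for 48 hours before readout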). The conditions noted are these: CellTiter-Glo ATP luminescence.
Assay [12] can be described thus: JHH-DIPG-1 glioma cell viability, MIPE5.0 library, CellTiter-Glo luminescence, qHTS (AID 1347067; cut-off not given, nearly all actives have AC50 up to about 26 µM;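 further: cells exposed to compound for 48 hours before readout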). The conditions noted are these: JHH-DIPG-1 glioma viability, CellTiter-Glo ATP luminescence.
A short description of assay [13]: viability loss in pontine glioma line – cell-based, SU-DIPG-XXV, MIPE5.0, CellTiter-Glo, qHTS, dose response (AID 1347065; cut-off not given, nearly all actives have AC50 up to about 26 µM;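 further: cells exposed to compound for 48 hours before ATP readout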). The conditions noted are these: CellTiter-Glo ATP luminescence.
Where [14] appears, read: stronger effect = lower value, cell number ratio, induced over uninduced.
The mark [15] stands for this setting: measured here: relative caspase fold change +Dox/-Dox.
The mark [16] stands for this setting: measured here: total cells with miR-34 induction, stronger effect = lower value.
Setting [17] is: measured here: total cells without miR-34 induction.
Setting [18] is: MELAS cybrid survival, CellTiter-Glo 48 h, stronger effect = higher value.
Where [19] appears, read: Rieske KO mouse fibroblast survival, CellTiter-Glo 72 h.

Results filed as inconclusive are left out. Active and inactive are the calls of the source.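 How the source made its calls, unless noted: active means normalized viability below 100% at a tested concentration; inactive means the rest.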

By viability is commonly meant a read-out of living cells in per cent, often relative to untreated cells. As for `CNC(=O)c1ccc(C)c(-n2c(C)cc(OCc3ccc(F)cc3F)c(Br)c2=O)c1`, the outcome in assay [1], in assay [2], in [3], in [4], in assay [5] and in [6] was inactive. Also, the fold change in [7] (setting [14]) was 0.88 (inactive); in assay [7] (setting [15]) it was 0.999. Also, the cell count was determined as 7360 in assay [7] (setting [16]), 8370 in assay [7] (setting [17]) and 7630 in assay [8]. In [8], this molecule returned an SSMD of 3.49. Also, the plate-normalised HSF1 focus index in assay [8] was 1.22 (inactive). In addition, the z-score in [9] (setting [18]) was -0.398 (inactive); in assay [9] (setting [19]) it was -1.25. Moreover, the viability in [10] (at 0.000305 µM, OCI-C5x cells, with rucaparib 10 µM, 100% = cells with rucaparib alone) was 104% (inactive); in [10] (at 0.000305 µM, OCI-C5x cells, without rucaparib), 124% (inactive); in [10] (at 0.000305 µM, OCI-P5x cells, with rucaparib 20 µM, 100% = cells with rucaparib alone), 115% (inactive); in assay [10] (at 0.000305 µM, OCI-P5x cells, without rucaparib), 115% (inactive); in assay [10] (at 0.00122 µM, OCI-C5x cells, with rucaparib 10 µM, 100% = cells with rucaparib alone) it was 110% (inactive); in assay [10] (at 0.00122 µM, OCI-C5x cells, without rucaparib) it was 124% (inactive). Further, the viability in assay [10] (at 0.00122 µM, OCI-P5x cells, with rucaparib 20 µM, 100% = cells with rucaparib alone) was 107% (inactive); in [10] (at 0.00122 µM, OCI-P5x cells, without rucaparib), 105% (inactive); in [10] (at 0.00488 µM, OCI-C5x cells, with rucaparib 10 µM, 100% = cells with rucaparib alone), 105% (inactive); in [10] (at 0.00488 µM, OCI-C5x cells, without rucaparib) it was 102% (inactive); in [10] (at 0.00488 µM, OCI-P5x cells, with rucaparib 20 µM, 100% = cells with rucaparib alone), 112% (inactive); in assay [10] (at 0.00488 µM, OCI-P5x cells, without rucaparib), 111% (inactive). For the same molecule, the viability was 97.8% (active) in assay [10] (at 0.0195 µM, OCI-C5x cells, with rucaparib 10 µM, 100% = cells with rucaparib alone); 113% (inactive) in assay [10] (at 0.0195 µM, OCI-C5x cells, without rucaparib); 114% (inactive) in assay [10] (at 0.0195 µM, OCI-P5x cells, with rucaparib 20 µM, 100% = cells with rucaparib alone); 107% (inactive) in assay [10] (at 0.0195 µM, OCI-P5x cells, without rucaparib); 101% (inactive) in assay [10] (at 0.0781 µM, OCI-C5x cells, with rucaparib 10 µM, 100% = cells with rucaparib alone); 106% (inactive) in [10] (at 0.0781 µM, OCI-C5x cells, without rucaparib). Besides, the viability in assay [10] (at 0.0781 µM, OCI-P5x cells, with rucaparib 20 µM, 100% = cells with rucaparib alone) is 108% (inactive); in assay [10] (at 0.0781 µM, OCI-P5x cells, without rucaparib), 108% (inactive); in assay [10] (at 0.313 µM, OCI-C5x cells, with rucaparib 10 µM, 100% = cells with rucaparib alone), 90.4% (active); in assay [10] (at 0.313 µM, OCI-C5x cells, without rucaparib), 119% (inactive); in assay [10] (at 0.313 µM, OCI-P5x cells, with rucaparib 20 µM, 100% = cells with rucaparib alone), 112% (inactive); in assay [10] (at 0.313 µM, OCI-P5x cells, without rucaparib), 112% (inactive). Besides, the viability was 91.7% (active) in assay [10] (at 1.25 µM, OCI-C5x cells, with rucaparib 10 µM, 100% = cells with rucaparib alone); 112% (inactive) in assay [10] (at 1.25 µM, OCI-C5x cells, without rucaparib); 110% (inactive) in assay [10] (at 1.25 µM, OCI-P5x cells, with rucaparib 20 µM, 100% = cells with rucaparib alone); 108% (inactive) in [10] (at 1.25 µM, OCI-P5x cells, without rucaparib); 123% (inactive) in assay [10] (at 5 µM, OCI-C5x cells, with rucaparib 10 µM, 100% = cells with rucaparib alone); 129% (inactive) in assay [10] (at 5 µM, OCI-C5x cells, without rucaparib). Also, the viability in assay [10] (at 5 µM, OCI-P5x cells, with rucaparib 20 µM, 100% = cells with rucaparib alone) was 110% (inactive); in [10] (at 5 µM, OCI-P5x cells, without rucaparib), 105% (inactive).

Regarding `c1ccc(-c2nn3c(c2-c2ccnc4cc(OCCN5CCOCC5)ccc24)CCC3)nc1`, the call in assay [1], in assay [2], in assay [3], in [4], in [5] and in assay [11] was inactive. Further, the molecule was classed as inactive in assay [12]. Moreover, the SSMD in [8] is 2.44. For the same molecule, the cell count in assay [8] turned out to be 6520. For the same molecule, the plate-normalised HSF1 focus index in assay [8] was 1.13 (inactive).

For orientation: AC50 means the concentration giving half of the maximal activity seen. The IC50 is the concentration at which inhibition is half-maximal. Regarding `CNC(=O)c1ccccc1Nc1nc(Nc2ccc(N3CCOCC3)cc2OC)ncc1Cl`, the half-maximal activity concentration (AC50) in [1] was 590 nM (active); in [2], 5900 nM (active); in assay [3] it was 1480 nM (active); in assay [4], 2960 nM (active); in [5] it was 235 nM (active); in [13], 186 nM (active). Besides, the AC50 in assay [12] was 661 nM (active). Moreover, in assay [6], the IC50 was 1050 nM (active). In addition, the values for the fold change in assay [7] (setting [14]) and in assay [7] (setting [15]) were 0.899 (inactive) and 0.999, respectively. In addition, the cell count amounted to 1560 in assay [7] (setting [16]) and 1730 in assay [7] (setting [17]). Further, the z-score was 0.492 (inactive) in assay [9] (setting [18]) and -1.89 in [9] (setting [19]).

Regarding `Cc1cncc2cccc(S(=O)(=O)N3CCCN(C(=O)CN)C[C@@H]3C)c12`, the result in assay [1], in assay [2], in assay [3], in assay [5], in [11] and in assay [12] was inactive. Further, in [4], the half-maximal activity concentration (AC50) was 372 nM (active).

As to `CC(C)Oc1cc(Nc2nc(N[C@@H](C)c3ccc(F)cn3)ncc2Cl)[nH]n1`, the AC50 is 1050 nM (active) in [1]; 11800 nM (active) in [2]; 10500 nM (active) in assay [3]; 6620 nM (active) in assay [4]; 1180 nM (active) in assay [5]; 742 nM (active) in [13]. Further, the concentration at half-maximal activity (AC50) in assay [12] was 5900 nM (active). For the same molecule, in assay [8], the SSMD is -0.66. The molecule further had a cell count in assay [8] of 6860. The plate-normalised HSF1 focus index in assay [8] is 0.979 (inactive).
